Source: PubChem (National Center for Advancing Translational Sciences (NCATS))
Compounds with a hit are over-represented: about 3.1% of the library has one in this group of screens.
GBA mod – human lysosomal glucosylceramidase modulation. Potency, µM. purified enzyme, resorufin glucoside fluorescence (screen aimed at inhibitors), 20 min. P04062. AID 360. 48,000 compounds, 1.1% hits; in the data active = potency below about 15 µM; inconclusive = mostly about 16 µM to 33 µM;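 also: the screen sought inhibitors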
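Compounds titrated against 0.2 nM normal enzyme, 30 uM resorufin beta-D-glucopyranoside substrate, citrate/phosphate buffer with taurocholate and tween-20, pH 5.9. Reaction ran 20 min at room temperature; fluorescence (Ex 548/Em 600) gave AC50.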
Casp7 inh – allosteric or competitive inhibitors of human caspase-7; P55210; recombinant caspase-7, Ac-DEVD-AFC fluorescence rate; Potency, µM (top dose mostly 57.5 µM), for the others: at the highest dose activity change, negative = inhibition, most hits filed as inhibitors; 75,000 compounds, 0.02% hits; active = well fitted inhibition curve with a large enough effect in the main read-out, with a control signal flat, not every such curve was filed as active; inconclusive = small, poorly fitted or top-dose-only effect, or a change in a side signal; also: % of control where 0% means no effect
Target sequence (P55210 24-198 limits assumed): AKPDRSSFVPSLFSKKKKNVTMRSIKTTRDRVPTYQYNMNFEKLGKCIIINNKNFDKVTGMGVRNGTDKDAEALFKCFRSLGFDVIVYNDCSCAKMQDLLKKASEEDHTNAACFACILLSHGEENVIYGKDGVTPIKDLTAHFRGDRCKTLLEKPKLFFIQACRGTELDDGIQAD
Target sequence (P55210 207-303 limits assumed): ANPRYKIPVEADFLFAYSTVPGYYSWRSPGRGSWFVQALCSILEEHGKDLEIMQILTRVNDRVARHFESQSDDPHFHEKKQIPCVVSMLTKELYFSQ
Bst PK mod – pyruvate kinase (B. stearothermophilus) modulation; 51,000 compounds, 1.2% hits; Potency, µM; purified pyruvate kinase, luminescence ATP production; ribose 5-phosphate activator present at AC10; in the data active = potency below about 11 µM; inconclusive = mostly about 12 µM to 25 µM;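 the screen sought inhibitors and activators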;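 also: scaled between full activation by ribose 5 phosphate and full inhibition by luteolin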
Caspase-1 inhib – allosteric or competitive inhibitors of human caspase-1; AID 900; 75,000 compounds, 0.03% hits; P29466; Potency, µM (top dose mostly 57.5 µM), for the others: top-dose activity change, negative = inhibition, most hits filed as inhibitors; Caspase-1 enzyme, Ac-WEHD-AFC fluorogenic rate;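 also: plate controls were vehicle for no effect and no substrate for full effect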
Target sequence (P29466 120-297 limits assumed): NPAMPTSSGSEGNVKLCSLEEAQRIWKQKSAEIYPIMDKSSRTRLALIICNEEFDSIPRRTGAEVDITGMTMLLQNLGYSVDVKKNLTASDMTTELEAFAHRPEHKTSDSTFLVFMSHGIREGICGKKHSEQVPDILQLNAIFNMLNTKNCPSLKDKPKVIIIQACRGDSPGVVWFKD
Target sequence (P29466 317-404 limits assumed): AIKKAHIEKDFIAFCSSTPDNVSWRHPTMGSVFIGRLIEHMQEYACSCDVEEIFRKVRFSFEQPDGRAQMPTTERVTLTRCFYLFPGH
Luciferase inh – blocks Photinus pyralis firefly luciferase activity; P08659; Potency, µM (series often up to 57.1 µM), for inactives: at the top dose activity change, negative = inhibition, most hits filed as inhibitors; purified firefly luciferase, luminescence, 8 min; 72,000 compounds, 2.2% hits; AID 411; also: % is scaled to controls: 0 for no effect and ±100 for the full control effect; nearly all actives have a fitted effect of over 40% in size
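Substrate buffer containing 10 uM ATP (pH 7.2 imidazole, Mg2+, KCl, detergent, BSA) is dispensed, compound pinned in, then luciferase/luciferin detector mix added. After 8 min at ambient temperature, light output is measured.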
* = called active by the depositor; i = inactive; ? = inconclusive; · = no result shown; ! = a repeat was not active; [ ] = dose if it differs, or a comment. Unless noted, calls follow the shape of the dose curve; as a rule, active = well fitted inhibition curve with a large enough effect; inconclusive = small, poorly fitted or top-dose-only effect; inactive = flat fitted curve, though single readings scatter. Potency is read from the fitted curve at half-maximal effect.

SMILES	GBA mod	Casp7 inh	Bst PK mod	Caspase-1 inhib	Luciferase inh
O=C(O)/C=C(/C(=O)O)[C@]12CCN3CC4=CCO[C@@H]5CC(=O)N[C@@H]1[C@H]5[C@H]4C[C@H]32	·	-3%[11.5 µM]	·	0%[11.5 µM]	2%[11.4 µM]
Cc1cc2nc(-c3cccnc3SCC(=O)NCc3ccco3)[nH]c2cc1C	>77	-25%	3.9*	?	4µM*
CCCCN(C)C(=O)CCC(=O)Nc1ccc2nc(N3CCOCC3)cc(C)c2c1	0.71*	-3%	>11	0%	-26%
COc1cc(-c2nnc(SCC(=O)c3cc(C)n(CC4CCCO4)c3C)o2)cc(OC)c1OC (centres undefined)	13*	-6%	>57	-2%	-8%
COc1ccc(/C=N/c2nc3ccccc3n2C)cc1OC	>77	0%	i	0%	20µM*
O=C1c2ccccc2C(=O)c2c(NC3CCCCC3)ccc(Nc3ccc(S(=O)(=O)O)cc3)c21	·	-9%[11.5 µM]	·	-15%[11.5 µM]	-13%[11.4 µM]
CSc1nnc2n(-c3ccccc3)c(=O)c3c4c(sc3n12)CCC4	>77	-1%	2.8*	1%	2%
OC[C@@H]1O[C@@H](n2cnc3c(Nc4ccccc4)ncnc32)[C@@H](O)[C@H]1O	·	0%	·	4%	-11%
CCC(=O)Nc1nc2cc(OC)ccc2s1	>77	0%	·	-1%	?
CCc1ccc(NC(=O)c2noc3c2CCCCC3)cc1	>77	1%	>57	1%	-22%
Oc1ccc(Cc2cc(Cl)cc(Cl)c2O)cc1Cl	·	-3%[11.5 µM]	·	-2%[11.5 µM]	2%[11.4 µM]
Clc1nc(NCCc2ccccc2)c2ncn(-c3ccccc3)c2n1	·	·	·	·	1%[11.4 µM]
O=C(Nc1ccc(F)cc1)c1cccc2c1C(=O)N(Cc1ccccn1)C2	·	-1%	11*	0%	-3%
N#Cc1nc(-c2ccc(F)cc2)oc1N1CCCC1	·	·	9.5*	·	1%[25.5 µM]
CN(C)c1ccc(/C=N\NC(=O)c2cnc3ccccc3c2)cc1	·	0%[11.5 µM]	·	-1%[11.5 µM]	-13%[11.4 µM]
O=C1c2ccccc2C(=O)N1C[C@]1(C(=O)O)NCCS1(=O)=O	·	2%[11.5 µM]	·	0%[11.5 µM]	4%[11.4 µM]
O=C(O)[C@@H]1[C@@H]2O[C@H]([C@@H](Br)[C@H]2Br)[C@H]1C(=O)O	·	2%[11.5 µM]	·	-1%[11.5 µM]	3%[11.4 µM]
COc1c(O)cc2oc3cc(O)c(CC=C(C)C)c(O)c3c(=O)c2c1CC=C(C)C	·	-15%	·	-6%	1%[11.4 µM]
COc1ccc(C(=O)/C=C/Nc2cccc(C)n2)cc1OC	·	·	0.63*	·	10µM*
CC1(C)CC[C@]2(C(=O)O)CC[C@]3(C)C(=CC[C@@H]4[C@@]5(C)CC[C@H](O)C(C)(C)[C@@H]5CC[C@@]43C)[C@@H]2C1	·	·	·	·	4%[11.4 µM]
C/C=C\C1=C(CO)C(=O)[C@@H]2OC2C1=O (some centres undefined)	·	-1%[11.5 µM]	·	-1%[11.5 µM]	0%[11.4 µM]
CCOc1ccc(-c2nnc(N(CC)C(=O)C3CCC3)s2)cc1	>77	-3%	?	-3%	16µM*
NC(N)=NC[C@H](N)C(=O)O	·	0%[11.5 µM]	·	-1%[11.5 µM]	1%[11.4 µM]
Clc1cccc(Cl)c1Cn1cnc(=NCc2ccco2)c2[nH]cnc21	·	-1%	2.2*	0%	-1%
O=C1CC(Sc2nnnn2C2CCCCC2)C(=O)N1c1ccccc1 (centres undefined)	>77	-1%	·	-1%	16µM*
SMILES	GBA mod	Casp7 inh	Bst PK mod	Caspase-1 inhib	Luciferase inh
O=C(Nc1ccccc1)Nc1cccc2cccnc12	>77	-1%	·	-1%	20µM*
CCOC(=O)C1CCCN(C(=O)c2cnn3c(C(F)(F)F)cc(-c4ccccc4)nc23)C1 (centres undefined)	>77	-19%	>57	-11%	1%
Cc1ccc(C(=O)Nc2ccc3c(c2)CCC3)o1	·	-1%	·	0%	·
O=C(Nc1ccc2nc(-c3ccco3)[nH]c2c1)c1ccco1	>77	-3%	10*	-3%	13µM*
CCCCC(CC)COCC1CO1 (centres undefined)	·	-1%	·	2%	·
O=C(NC1CC1)c1cccc(Nc2ccc(-c3ccc4c(c3)OCCO4)nn2)c1	>77	1%	1.5*	-3%	2µM*
O=C(O)CC12C[C@H]3C[C@@H](CC(O)(C3)C1)C2	·	-1%[11.5 µM]	·	2%[11.5 µM]	-1%[11.4 µM]
Cc1cc(N2CCOCC2)nc2ccc(NC(=O)CCC(=O)N3CCCCC3)cc12	2.4*	0%	>11	-3%	?
O=C(Nc1ccc(SC(F)F)cc1)C1=COCCO1	·	2%	i	-3%	25µM*
O=C(CSc1nc2ccccc2[nH]1)Nc1ccc2c(c1)OCCO2	>77	-1%	·	-1%	25µM*
OCCN1CCN(c2nc(-c3ccccc3)nc3c2oc2ccccc23)CC1	i	0%	6*	-2%	3%
CN(C(=O)c1c(O)c2ccccc2n(C)c1=O)c1ccccc1	·	0%	·	0%	25µM*
O=C(NC1CCCCC1)c1noc2c1CCCCC2	>77	1%	·	1%	20µM*
CN(C)/C=N/c1nc2ccc3c(c2s1)CCCC3	>77	-2%	i	0%	10µM*
O=C(O)[C@@H]1[C@@H]2C[C@@H]3[C@@H](OC(=O)[C@@H]31)[C@H]2Br	·	-1%[11.5 µM]	·	1%[11.5 µM]	0%[11.4 µM]
CCOC(=O)c1c(NC(=O)c2nn(CC)cc2Br)sc2c1CCCCC2	5.2*	-1%	>57	2%	3%
Brc1cccc(-c2nnc(-c3ccccc3)o2)c1	·	-1%	i	-2%	16µM*
Cc1ccccc1-n1c(C)nnc1SCc1nc2ccccc2s1	>77	-3%	·	-1%	20µM*
O=C(O)/C=C\C=C/c1ccc2c(c1)OCO2	·	0%[11.5 µM]	·	0%[11.5 µM]	2%[11.4 µM]
O=C(CS(=O)(=O)c1ccccc1)c1ccc2c(c1)OCCO2	>77	-3%	i	1%	13µM*
O=C(O)CCc1ccc(-c2ccccc2)[nH]1	·	-9%[11.5 µM]	·	-7%[11.5 µM]	1%[11.4 µM]
CCN(CC)S(=O)(=O)c1ccc(NC(=O)c2cccc3c2C(=O)N(CCOC)C3)cc1	>77	-2%	>57	1%	2%
COc1ccccc1C(=O)Nc1cccc(-c2cn3ccsc3n2)c1	>77	0%	?	1%	13µM*
CCn1c(-c2ccc(N(C)C)cc2)nc2ccccc21	>77	-4%	>57	-6%	1%
CCOc1ccc2nc(NC(=O)c3ccoc3C)sc2c1	·	-1%	·	-1%	1.6µM*
SMILES	GBA mod	Casp7 inh	Bst PK mod	Caspase-1 inhib	Luciferase inh
O=C(NCCCCN1CCCC1)c1ccc(Cc2nc3ccccc3[nH]2)cc1	·	0%	·	-1%	·
CCOC(=O)c1cnn(-c2ccccn2)c1N	>77	1%	i	-1%	-30%
Cc1cccc(-n2ncc3c(NCc4cccs4)ncnc32)c1	14*	-5%	·	-3%	?
O=C(Nc1ncc(Cc2ccccc2)s1)C1CCCO1 (centres undefined)	·	-1%	·	-1%	10µM*
O=C(NC1CCCCCCC1)C1=COCCO1	>77	0%	>57	0%	-9%
O=C(NC1CCCCCC1)c1c(O)c2ccccc2[nH]c1=O	11*	1%	·	-2%	-2%
